Compounds without any hit were thinned out: in the full panel of roughly 83,000, 20% have a hit.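 96-well plates, one dose, 48 hours. Percent growth reported; active if below 10.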 The source made the active and inactive calls.

This assay has as its system HL-60(TB) leukemia. Put plainly: NCI-60 one-dose screen, 48 h (100 = growth as untreated, 0 = no growth, -100 = all killed). To be noted: 10 µM unless noted.
For `O=C(c1ccncc1)N1N=C(c2ccc(Cl)cc2)C[C@H]1c1cn(-c2ccccc2)nc1-c1ccccc1`, the growth is 107% (inactive).
In the case of `CCN(CC)CCCC(C)NC(=S)N/N=C(\C)c1ccccn1` (stereo not given), the growth is -3.79% (active).
As to `O=C(NCc1ccco1)C1CCN(S(=O)(=O)c2ccc(Cl)cc2)CC1`, the growth is 19.1% (inactive).
As to `COc1ccc(S(=O)(=O)N2CCN(C)CC2)cc1NC(=O)c1[nH]c(C)c2c1CCCCC2=O`, the growth was 8.16% (active).
As to `c1ccc(Sc2ncnc3ccccc23)cc1`, the growth is 74.1% (inactive).
Take `CCCCn1c2cc(OCc3cn(-c4ccc(Cl)cc4)nn3)ccc2c2ccnc(C)c21`: the growth is -46.5% (active).
Turning to `CC(=O)O.[In]`, the growth was 93.4% (inactive).
As to `O=c1[nH]nc(-c2ccc(Cl)cc2)cc1Cc1ccccc1`, the growth is 77% (inactive).
With `O=S(=O)(CCN1CCOCC1)Nc1cc(-c2ccc3ncnc(Nc4ccc(F)c(Cl)c4)c3c2)cnc1Cl`, the growth is 27.3% (inactive).
On to `Cc1cc(Nc2nc(N3CCNCC3)nc3ccccc23)n[nH]1`, for which the growth is 106% (inactive).
Consider `CCOP(=O)(O)OP(=O)(O)OCC`, for which the growth was 94.1% (inactive).
For the compound `O=c1ccc2cc3ccccc3cc2[nH]1`, the growth was 67.7% (inactive).
The figure for `O=C(c1ccccc1)N(CCCCl)C(=O)N(CCCCl)C(=O)c1ccccc1` is 94% (inactive); for `O=S(=O)(Cc1cccc2c(CS(=O)(=O)c3ccc(Cl)cc3)cccc12)c1ccc(Cl)cc1` it is 93.5% (inactive).
For `O=S(=O)(O)c1ccc2cc(O)ccc2c1`, the growth was 100% (inactive).
With `CNC(=O)c1cc(Oc2ccc3nc(NC(=O)NC(C)C)sc3c2)ccn1` the figure was 47.8% (inactive); with `Nc1nc(SCc2cccc([N+](=O)[O-])c2)c2[nH]cnc2n1`, 94.9% (inactive); with `Cc1ccc(S(=O)(=O)N(CCC(=O)O)c2ccccc2)cc1`, 92.1% (inactive).
As for `C=CCN=c1sc(-c2ccc3ccccc3c2)cn1NC(=O)c1cc2ccc1CCc1ccc(cc1)CC2`, the growth was 49.2% (inactive).
The figure for `C=CCn1c(SCC(=O)Nc2ccc(C(=O)/C=C/c3cc(OC)c(OC)c(OC)c3)cc2)nnc1-c1cc(-c2ccc(OC)cc2)nc2ccccc12` is 96.4% (inactive); for `CCCCCCCC(=O)SCC/C=C/[C@@H]1CC(=O)NCc2cc(ccn2)C2=N[C@@](C)(CS2)C(=O)N[C@@H](C(C)C)C(=O)O1` it is 22.6% (inactive).
As to `CCOC(=O)c1sc2nc(-c3cc4ccccc4o3)cc(-c3ccc(Cl)cc3)c2c1N`, the growth was 108% (inactive).
In the case of `O=C1C(Cl)=C(NCCN2CCOCC2)C(=O)c2ncccc21`, the growth was -45.5% (active).
`COc1cc(C)ccc1Oc1nc(Nc2ccc(N3CCOCC3)cc2)ncc1N=Cc1cc(C(F)(F)F)cc(C(F)(F)F)c1`: the growth was 67.4% (inactive).
As for `CCOC(=O)C1=C(C)N2C(=NC3=C(CCCC/C3=C\c3ccccc3)C2c2ccccc2)S1` (stereo not given), the growth is 101% (inactive).
Consider `CN1CCN(Cc2ccc(NC(=O)c3cncc(C#Cc4cncc5[nH]ncc45)c3)cc2C(F)(F)F)CC1`, for which the growth was -28.9% (active).
Consider `COc1ccccc1-c1nc2ccc3[nH]ncc3c2c2c1CCCC2`, for which the growth was 89.6% (inactive).
In the case of `COCCCC/C(=N\OCCN)c1ccc(C(F)(F)F)cc1`, the growth was 122% (inactive).
Turning to `Cc1cccc(N2CCC(=O)NC2=S)c1`, the growth is 98.6% (inactive).
The figure for `C=C1C(=O)O[C@H]2[C@H]1CC/C(COC(=O)c1c[nH]c3ccccc13)=C\CC[C@@]1(C)O[C@@H]21` is -25.9% (active); for `CNCc1ccccc1CN(CC(=O)Nc1ccc2c(c1)CC1(C2)C(=O)Nc2ncccc21)C(=O)C(C)(C)C` (stereo not given) it is 100% (inactive); for `CN1CCN=C1c1ccc(NC(=O)c2ccc(C(=O)Nc3ccc(C4=NCCN4C)cc3)cc2)cc1` it is 91.2% (inactive).
On to `COc1ccc(-c2c(-c3ccc(OC)c(O)c3)cnc3ncnn23)cc1`, for which the growth was 106% (inactive).
The figure for `Nc1c(C(=O)Nc2cccc3ncccc23)sc2nc3c(cc12)CN(Cc1ccccc1)CC3` is 48.6% (inactive); for `O=C1C[C@H](c2ccccc2)[C@H](c2ccccc2)C1` it is 88.1% (inactive).
On to `N#C/C(=C\c1ccc(Br)cc1)c1cc2ccccc2[nH]1`, for which the growth is 98.2% (inactive).
The figure for `CCCCN(CCCC)c1cc(C(=O)CCCCCN)c2ccccc2n1` is -67.9% (active); for `CC(C)c1ccc(C(=O)Nc2nc3ccc(O)cc3s2)cc1` it is 14.4% (inactive).
The figure for `CCCCCCCCCCCCCCCCCC(=O)[O][Sn]([CH2]CCC)([CH2]CCC)[CH2]CCC` is -18.5% (active); for `CC(=O)Nc1cc2c3c(cccc3c1)-c1ccccc1-2` it is 0.506% (active).

Values taken from PubChem BioAssay (NCI).
